Test results reported in PubChem BioAssay AID1732 (National Center for Advancing Translational Sciences (NCATS), 2009).
The list shows a part of the results. Records with an inconclusive call do not appear. The call rests on the fitted dose curve; in most records, active means well fitted inhibition curve with a large enough effect; inconclusive means small, poorly fitted or top-dose-only effect, or effect the other way, or another doubt; inactive means no such curve, though single readings can be large or run the other way.

Molecular target: Dual specificity mitogen-activated protein kinase kinase 1 (Homo sapiens) (UniProt Q02750)
Sequence (Q02750 whole entry, looked up): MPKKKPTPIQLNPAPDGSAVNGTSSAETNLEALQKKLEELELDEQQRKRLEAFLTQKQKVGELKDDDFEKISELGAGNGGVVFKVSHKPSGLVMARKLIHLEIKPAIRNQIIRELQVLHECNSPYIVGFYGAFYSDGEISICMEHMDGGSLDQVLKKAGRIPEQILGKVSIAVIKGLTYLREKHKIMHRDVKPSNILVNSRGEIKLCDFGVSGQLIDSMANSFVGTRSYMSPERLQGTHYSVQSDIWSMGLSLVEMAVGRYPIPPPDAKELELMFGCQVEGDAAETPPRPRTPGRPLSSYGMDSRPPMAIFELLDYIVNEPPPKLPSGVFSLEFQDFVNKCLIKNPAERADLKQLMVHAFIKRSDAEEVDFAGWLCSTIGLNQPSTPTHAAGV
Assay: Assay for Inhibitors of the ERK Signaling Pathway using a Homogeneous Screening Assay: MEK Inhibition
Conditions: series mostly up to 76.9 µM; activity change, negative = inhibition: at the top concentration
Text: qHTS Assay for Inhibitors of the ERK Signaling Pathway using a Homogeneous Screening Assay
NIH Chemical Genomics Center [NCGC]
NIH Molecular Libraries Screening Centers Network [MLSCN]
Assay Submitter (PI): Dr. Wei Zheng, NCGC/NIH
The Ras/extracellular-signal-regulated kinase (ERK) mitogen activated protein (MAP) kinase signaling pathway (ERK1/2 cascade) plays is a key role in transmitting signals from the cell surface to the nucleus (Nishida and Gotoh 1993; Chang and Karin, 2001). The cascade is initiated by the small G-protein Ras, which recruits Raf […], where activation occurs. Alternatively, this pathway can be activated by elevating intracellular cAMP.
Activation of the ERK pathway is essential in increased cell division and cell survival. Sustained and constitutive activation of the ERK pathway, however, has been linked to uncontrolled cell proliferation, increased cell survival, and tumor progression. Thus, the ERK has been as an attractive target for cancer chemotherapy in the past few years (Sebolt-Leopold and Herrera, 2004). Given its physiological and pathological importance, assessment of ERK phosphorylation has been broadly performed in both basic research and drug discovery. Most assays for the measurement of ERK phosphorylation use the antibody-based detection methods, such as western blot and ELISA. These assays require multiple reagent additions with cell wash steps and are not suitable for high-throughput screening.
The current cell-based ERK phosphorylation assay was performed using AlphaScreen platform. AlphaScreen is a two bead-based proximity-dependent chemical energy transfer luminescent assay platform. The assay reagents (ERK SureFire(TM) kit) were supplied from TGR BioSciences (Australia). […]
The HTRF kinase assay (components supplied as kit by Cisbio) was chosen for the EGFR and EGFR mutant enzyme assays that applied the time resolved fluorescence resonance energy transfer (TR-FRET) principle. […]

Activity change, negative = inhibition, inactive:
CN(C)c1cc2c(Nc3ccc4c(cnn4Cc4ccccc4)c3)ncnc2cn1 -11.3%
O=[N+]([O-])c1ccccc1N/N=C1\CCc2ccccc21 -2.01%
CCCNc1ncnc2sc(C)c(C)c12 -6.81%
